Shown are actives, neighbours in structure and some others; about 4.6% of the full set was active somewhere.
V-ATPase pHluor = yeast V-ATPase proton transport regulation by pHLuorin; S. cerevisiae, pHLuorin cytosolic pH fluorescence; response, % at 10 µM; actives 0.37% (n = 350,000); AID 504577; in the data active means response mostly above about 7.3%, no sharp cut-off; inactive means mostly below about 5.4%; further: actives read high
SKKanGAS inh = blocks kanamycin growth of S. pyogenes SKKanGAS strain. BacTiter-Glo, 6 h. inhibition, % at 7.5 µM. actives 1.3% (n = 300,000). AID 1662;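 active means mean replicate score, as percent of positive control median, at least 50; inconclusive means mean below 50 but one replicate at or above 50; inactive means mean and every replicate below 50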;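 further: strain carries kanamycin resistance gene driven by streptokinase promoter and grows in 40 µg/ml kanamycin; loss of luminescence reflects streptokinase promoter inhibition or plain growth inhibition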
tim10-1 inh = growth inhibitors of tim10-1 mutant yeast; inhibition, % at 20 µM; S. cerevisiae tim10-1 ts strain growth, BacTiter-Glo, 24 h; actives 2.2% (n = 330,000);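 active means inhibition of at least 40%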;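 further: mutant grown at 25 °C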
tim23-1 inh = tim23-1 yeast growth inhibition; AID 463212; inhibition, % at 20 µM; actives 1.3% (n = 330,000); S. cerevisiae tim23-1 growth, BacTiter-Glo luminescence, 24 h;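 active means growth inhibition of the mutant yeast at or above 50%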;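 further: temperature-sensitive mutant grown at 25 °C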
TIM10 inh = growth inhibitors of TIM10 yeast strain; AID 463195; S. cerevisiae TIM10 strain growth, BacTiter-Glo luminescence, 24 h; inhibition, % at 10 µM; actives 1.4% (n = 330,000);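 active means inhibition of 40% or more at the single tested concentration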;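 further: wild-type TIM10 isogenic control strain grown at permissive 25 °C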
PfHsp90 set2 = inhibits growth of yeast expressing Plasmodium falciparum Hsp90; actives 0.32% (n = 310,000); inhibition, % at 9.4 µM; S. cerevisiae expressing PfHsp90, BacTiter-Glo ATP, 48 h; yeast lacking PDR1 and PDR3 efflux regulators; AID 504621;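 active means every replicate shows inhibition above about 80%, whatever the replicate mean, limit read from the data; inconclusive means mean inhibition reaches the set limit but some replicate falls short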
A number is an active result; i = inactive; ? = inconclusive; nt = no result given; + = active, no number.

SMILES | V-ATPase pHluor | SKKanGAS inh | tim10-1 inh | tim23-1 inh | TIM10 inh | PfHsp90 set2
Cc1ccc(C)c(NC(=O)C[n+]2ccccc2)c1 | i | i | i | i | i | i
COc1ccccc1NS(=O)(=O)c1ccc2ccccc2c1 | i | i | i | i | i | i
Cc1cc(=O)n2nc(N3CCCC(C(=O)NCCCN4CC(C)CC(C)C4)C3)sc2n1 (stereo not drawn) | i | i | i | i | i | i
Cc1cccc(CC(Cc2nc3ccccc3[nH]2)c2nc3ccccc3[nH]2)c1 (stereo not drawn) | i | 60.9 | i | i | i | i
COc1ccc(C(=O)NCC(=O)N2CCN(C(=O)c3ccco3)CC2)cc1 | i | i | i | i | i | i
CCN(Cc1ccncc1)C(=O)c1ccccc1NS(=O)(=O)c1ccc(Br)cc1 | i | i | i | i | i | i
Cc1ccc(OCCSc2nc(NC(C)C)nc(NC(C)C)n2)cc1 | i | 72 | i | i | i | i
CCCCn1c(N)c(N(CC(C)C)C(=O)C2CCN(S(=O)(=O)c3ccc(C)c(C)c3)CC2)c(=O)[nH]c1=O | i | i | i | i | i | i
COc1ccc(N2CCN(Cc3nc(N)nc(Nc4ccc(C)c(Cl)c4)n3)CC2)cc1 | i | 74 | i | i | i | i
NC(=O)N/N=C/c1sc(N2CCCCC2)nc1-c1cccs1 | i | i | i | i | i | i
Cc1cc(=O)oc2cc(OCC(=O)N3CCN(C(=O)C4COc5ccccc5O4)CC3)ccc12 (stereo not drawn) | i | 78 | i | i | i | i
Cn1ncc(Cl)c1C(=O)N1CCN(c2ccccc2)CC1 | i | i | i | i | i | i
CC(NC(=S)NC1CCCCC1)c1ccc(C(C)(C)C)cc1 (stereo not drawn) | i | 56 | i | i | i | i
Cc1ccc(O)c(C2=NCCNC(C(F)(F)F)=C2)c1 | i | i | i | i | i | nt
Cc1ccc(-c2[nH]ncc2/C=C(\C#N)C(=O)NC2CCCCC2)cc1 | i | i | i | i | i | i
C=CCN1C(=O)/C(=C/C=C2/N(CC)c3ccc(S(=O)(=O)N(C)C)cc3N2CC)SC1=S | i | i | i | i | i | i
CC(C)(C)NC(=O)CN(C(=O)CN1C(=O)C(=O)c2ccccc21)C(C)(C)C | i | i | i | i | i | i
COc1ccc(NC(=O)CC2C(=O)N(C)C(=S)N2Cc2cccs2)cc1 (stereo not drawn) | i | i | i | i | i | i
CCC(C)c1ccc(C(C)NC(=S)NC2CCCCC2)cc1 (stereo not drawn) | i | 50 | i | i | i | i
CC(C)n1cnc2c(NCc3ccccc3)nc(NCc3ccccc3)nc21 | i | 90 | i | i | i | i
O=C(Nc1ccc(Cl)cc1)c1cc2c(cc1O)[nH]c1ccccc12 | i | 100 | i | i | i | i
CCCCC1CCC(c2nc(-c3ccccn3)no2)CC1 (stereo not drawn) | i | 61.0 | i | i | i | nt
Cc1sc2nc(CSCC(=O)NC3(C#N)CCCCC3)[nH]c(=O)c2c1C | nt | nt | i | i | i | i
COc1cccc(-c2nnc(NC(=O)c3ccc(S(=O)(=O)N4CCOCC4)cc3)o2)c1 | i | 87.6 | i | i | i | i
CC(C)=CCc1c(O)cc2oc3c(CC=C(C)C)c(O)c(O)c(CC=C(C)C)c3c(=O)c2c1O | i | 101 | i | i | i | i
SMILES | V-ATPase pHluor | SKKanGAS inh | tim10-1 inh | tim23-1 inh | TIM10 inh | PfHsp90 set2
O=C(Nc1nnc(C2CC2)o1)c1ccc(S(=O)(=O)N2CCCCC2)cc1 | i | i | i | i | i | i
Cc1cc(N2CCOCC2)nc(-c2ccccc2O)n1 | 60.1 | i | i | i | i | i
CC(C)(C)c1ccc(NC(=O)COC(=O)c2ccc(NS(=O)(=O)c3ccc(F)c(F)c3)cc2)cc1 | i | 54 | i | i | i | i
COc1cccc(C(=O)OCC(=O)c2c[nH]c3ccccc23)c1O | i | i | i | i | i | i
O=C(NCc1ccccn1)Nc1cc(Cl)cc(Cl)c1 | i | 77 | i | i | i | i
CC1CC(=O)N(CC(=O)Nc2ccccc2F)c2ccccc2S1(=O)=O (stereo not drawn) | i | i | i | i | i | i
Cc1noc(C)c1COc1ccccc1C(=O)N(C)CC(=O)Nc1ccc(F)c(F)c1F | i | nt | i | i | i | i
Cc1ccc2c(c1)c(C)c(C)n2CC(O)Cn1nc(C)c(Br)c1C (stereo not drawn) | i | 59 | i | i | i | i
COc1ccc(NC(=O)CSc2nc(O)cc(=O)n2-c2ccccc2OC)cc1 | i | 87.0 | i | i | i | i
CCOc1ccc(OCC)c(-c2c(=O)n(OCc3ccccc3Br)c3ccccc3[n+]2[O-])c1 | i | i | i | i | i | i
CC1CCN(c2nc(N3CCCCC3)nc(N3CCCCC3)n2)CC1 | i | 56 | i | i | i | i
CCc1ccc(/C=C(\C#N)C(=O)NC2CCS(=O)(=O)C2)cc1 (stereo not drawn) | i | nt | i | i | i | i
Cc1nc2c(-c3ccccc3)c(C)[nH]n2c(=O)c1Cc1ccccc1 | i | 52 | i | i | i | i
C=C1C[C@H]2[C@@H]3CCc4cc(OC)ccc4[C@H]3CC[C@]12C | i | 76 | i | i | i | i
Cc1cc(NS(=O)(=O)c2ccc(NC(=O)CSc3nc4sc(C)c(C)c4c(=O)[nH]3)cc2)no1 | i | 54 | i | i | i | i
O=C(NCCCc1ccccc1)c1cccc(Br)c1 | i | i | i | i | i | i
Cc1cc(NC(=O)c2ccc3c(c2)OCCO3)ccc1NC(=O)c1cc2ccccc2o1 | i | 53 | i | i | i | i
O=C(COC(=O)COc1ccccc1)Nc1ncc([N+](=O)[O-])s1 | i | nt | i | i | i | i
COc1ccc(NC(=O)C2CCN(S(=O)(=O)c3cccc4cccnc34)CC2)cc1 | i | i | i | i | i | i
Cc1ccc(NC(=O)CSc2nc(O)cc(=O)n2-c2ccc(C)cc2)cc1 | i | 76.6 | i | i | i | i
Cc1cccc(OCC(O)Cn2ccnc2C)c1 (stereo not drawn) | 13.2 | i | i | i | i | i
CC12CCC(C(=O)NCCCN3CCOCC3)(OC1=O)C2(C)C (stereo not drawn) | i | i | i | i | i | i
CSc1nnc(-c2ccc(NC(N)=S)cc2)o1 | i | i | i | i | i | i
COc1ccc(-c2nnc(NC(=O)c3ccc(S(=O)(=O)N4CCCc5ccccc54)cc3)o2)cc1 | i | 94.3 | i | i | i | i
Cc1ccc(Cn2c(=O)n(Cc3ccco3)c(=O)c3ccccc32)cc1 | i | 55.5 | i | i | i | i
Cc1ccc(-n2c(O)c(C=Nc3ccccc3-c3n[nH]c(=S)[nH]c3=O)c3ccccc3c2=O)c(C)c1 | i | 73 | i | i | i | i
O=C1C=CC(=Nc2ccc(F)cc2)O1 | i | nt | nt | nt | nt | 118.6
CCSc1nc2nccnc2c(=O)[nH]1 | i | nt | nt | nt | nt | nt

Bioassay records (PubChem BioAssay)
